# Data as given in publication PMC7862700, “An all-to-all approach to the identification of sequence-specific readers for epigenetic DNA modifications on cytosine”.
# What was measured:
# Assay in all cases: DAPPL (digital affinity profiling via proximity ligation, sequencing); 10 mM Tris-HCl pH 7.5, 50 mM NaCl, 1 mM DTT, 4% glycerol, room temperature, 30 min; GST-TFs on glutathione beads, 16-mer random dsDNA library, 0.1% formaldehyde crosslink after washing; high values mean tight binding
# FLI1 = molecular target: T1, FLI1 (Homo sapiens, UniProt Q01543 1-452); details: protein: recombinant; tags: N-terminal GST; dsDNA, one strand shown
# T1 sequence: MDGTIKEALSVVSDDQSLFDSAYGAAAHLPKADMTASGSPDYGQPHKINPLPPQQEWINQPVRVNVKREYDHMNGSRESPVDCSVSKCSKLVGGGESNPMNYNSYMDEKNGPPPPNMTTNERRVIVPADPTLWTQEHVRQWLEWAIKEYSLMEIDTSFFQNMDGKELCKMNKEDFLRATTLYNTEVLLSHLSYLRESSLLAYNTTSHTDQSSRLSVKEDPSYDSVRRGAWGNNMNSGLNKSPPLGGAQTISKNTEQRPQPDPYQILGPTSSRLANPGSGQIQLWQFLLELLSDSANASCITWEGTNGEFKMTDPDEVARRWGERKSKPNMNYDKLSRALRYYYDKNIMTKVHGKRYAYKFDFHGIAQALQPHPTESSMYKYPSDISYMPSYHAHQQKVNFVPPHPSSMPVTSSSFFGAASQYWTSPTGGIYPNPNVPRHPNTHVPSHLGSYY
# Summary of the method: (§1)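 A tag-only sample was pooled with DNA-barcoded human transcription factors that had been expressed in yeast as GST fusions and captured on glutathione beads. The pools were incubated for 30 min at room temperature with 200 nmole of a random double-stranded 16-mer DNA library in Tris/NaCl/DTT/glycerol buffer, then washed, crosslinked with 0.1% formaldehyde, proximity-ligated (BsaI/T4 ligase, 1 h, 37 °C), PCR-amplified and sequenced on an Illumina NextSeq500. Binding signal is each hexamer's read frequency for a factor divided by its frequency for the tag-only sample.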
# ELK1 = molecular target: T2, ELK1 (Homo sapiens, UniProt P19419 1-428); details: protein: recombinant; tags: N-terminal GST; dsDNA, one strand shown
# T2 sequence: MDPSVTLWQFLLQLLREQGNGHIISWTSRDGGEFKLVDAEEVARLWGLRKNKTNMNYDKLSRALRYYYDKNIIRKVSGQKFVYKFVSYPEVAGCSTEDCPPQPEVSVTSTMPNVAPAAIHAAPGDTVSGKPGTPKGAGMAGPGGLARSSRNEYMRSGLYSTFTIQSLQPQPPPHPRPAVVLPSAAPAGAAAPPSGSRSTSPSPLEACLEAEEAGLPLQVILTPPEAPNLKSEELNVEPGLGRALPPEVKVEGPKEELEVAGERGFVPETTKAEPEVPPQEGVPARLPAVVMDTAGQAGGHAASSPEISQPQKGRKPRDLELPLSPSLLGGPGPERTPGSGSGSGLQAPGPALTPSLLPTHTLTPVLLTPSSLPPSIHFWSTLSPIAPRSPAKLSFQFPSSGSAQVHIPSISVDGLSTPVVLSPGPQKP
# Summary of the method: as §1
# GABPA = molecular target: T3, GABPA (Homo sapiens, UniProt Q06546 1-454); details: protein: recombinant; tags: N-terminal GST; dsDNA, one strand shown
# T3 sequence: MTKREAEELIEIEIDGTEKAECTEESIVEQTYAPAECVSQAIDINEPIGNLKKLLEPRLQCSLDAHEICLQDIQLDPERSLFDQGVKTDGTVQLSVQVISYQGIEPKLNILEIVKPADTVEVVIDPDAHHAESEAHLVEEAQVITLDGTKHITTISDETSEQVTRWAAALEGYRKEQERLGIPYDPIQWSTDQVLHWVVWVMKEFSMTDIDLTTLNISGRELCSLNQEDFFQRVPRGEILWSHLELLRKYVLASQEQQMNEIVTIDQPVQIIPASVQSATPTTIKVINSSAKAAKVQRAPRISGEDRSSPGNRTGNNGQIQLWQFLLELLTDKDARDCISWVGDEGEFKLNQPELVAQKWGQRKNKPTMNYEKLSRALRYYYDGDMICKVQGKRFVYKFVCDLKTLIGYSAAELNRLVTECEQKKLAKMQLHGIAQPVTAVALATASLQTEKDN
# Summary of the method: as §1
# ERG = molecular target: T4, ERG (Homo sapiens, UniProt P11308 1-479); details: protein: recombinant; tags: N-terminal GST; dsDNA, one strand shown
# T4 sequence: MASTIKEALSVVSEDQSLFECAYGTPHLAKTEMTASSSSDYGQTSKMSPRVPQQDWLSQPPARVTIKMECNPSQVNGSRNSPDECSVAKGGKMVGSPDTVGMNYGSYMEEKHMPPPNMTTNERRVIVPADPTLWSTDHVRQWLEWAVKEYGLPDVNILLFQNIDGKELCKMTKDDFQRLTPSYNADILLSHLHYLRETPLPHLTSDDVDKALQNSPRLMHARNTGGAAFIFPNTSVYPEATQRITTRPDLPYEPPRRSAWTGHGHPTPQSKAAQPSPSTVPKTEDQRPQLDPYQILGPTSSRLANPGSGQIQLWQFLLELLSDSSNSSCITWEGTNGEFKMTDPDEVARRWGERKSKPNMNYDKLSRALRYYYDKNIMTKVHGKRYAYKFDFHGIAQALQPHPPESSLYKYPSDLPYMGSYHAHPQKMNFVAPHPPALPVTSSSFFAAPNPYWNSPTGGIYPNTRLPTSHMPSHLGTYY
# Summary of the method: as §1
# ELF1 = ELF1 (Homo sapiens, UniProt P32519 1-619); details: protein: recombinant; tags: N-terminal GST; dsDNA, one strand shown
# Sequence of ELF1 (P32519 whole entry): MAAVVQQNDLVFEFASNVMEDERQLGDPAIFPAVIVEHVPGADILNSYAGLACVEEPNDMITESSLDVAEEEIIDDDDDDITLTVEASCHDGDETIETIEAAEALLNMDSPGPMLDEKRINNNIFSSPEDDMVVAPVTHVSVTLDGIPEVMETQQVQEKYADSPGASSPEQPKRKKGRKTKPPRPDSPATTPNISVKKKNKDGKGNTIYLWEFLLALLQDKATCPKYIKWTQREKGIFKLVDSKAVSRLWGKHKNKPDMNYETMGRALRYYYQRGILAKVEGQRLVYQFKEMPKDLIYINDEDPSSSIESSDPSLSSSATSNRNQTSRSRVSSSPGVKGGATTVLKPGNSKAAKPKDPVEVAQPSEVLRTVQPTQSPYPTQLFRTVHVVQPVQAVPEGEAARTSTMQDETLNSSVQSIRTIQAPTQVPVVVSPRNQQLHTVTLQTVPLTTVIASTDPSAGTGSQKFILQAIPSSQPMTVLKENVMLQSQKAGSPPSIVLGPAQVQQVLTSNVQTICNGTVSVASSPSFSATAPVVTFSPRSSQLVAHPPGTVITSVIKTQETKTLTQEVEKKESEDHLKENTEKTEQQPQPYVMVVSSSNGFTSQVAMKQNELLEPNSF
# Summary of the method: as §1
# EHF = molecular target: T5, EHF (Homo sapiens, UniProt Q9NZC4 1-300); details: protein: recombinant; tags: N-terminal GST; dsDNA, one strand shown
# T5 sequence: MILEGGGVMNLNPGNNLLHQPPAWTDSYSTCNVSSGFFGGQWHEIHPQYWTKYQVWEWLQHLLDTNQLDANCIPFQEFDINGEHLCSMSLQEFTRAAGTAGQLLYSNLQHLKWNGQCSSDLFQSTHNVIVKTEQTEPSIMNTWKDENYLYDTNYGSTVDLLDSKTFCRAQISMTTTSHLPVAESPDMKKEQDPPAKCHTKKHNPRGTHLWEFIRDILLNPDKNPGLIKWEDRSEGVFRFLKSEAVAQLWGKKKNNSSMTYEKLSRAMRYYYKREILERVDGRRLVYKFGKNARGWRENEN
# Summary of the method: as §1
# SPI1 = SPI1 (Homo sapiens, UniProt P17947 1-270); details: protein: recombinant; tags: N-terminal GST; dsDNA, one strand shown
# Summary of the method: as §1
# SPIB = SPIB (Homo sapiens, UniProt Q01892 1-262); details: protein: recombinant; tags: N-terminal GST; dsDNA, one strand shown
# Sequence of SPIB (Q01892 whole entry): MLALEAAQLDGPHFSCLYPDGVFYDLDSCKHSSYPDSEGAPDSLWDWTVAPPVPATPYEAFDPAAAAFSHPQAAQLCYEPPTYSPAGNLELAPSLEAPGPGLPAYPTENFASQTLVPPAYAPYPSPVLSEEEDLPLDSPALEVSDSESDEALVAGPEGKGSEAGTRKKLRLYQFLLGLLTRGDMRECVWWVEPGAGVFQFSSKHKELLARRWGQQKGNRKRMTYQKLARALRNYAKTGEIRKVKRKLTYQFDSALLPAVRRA
# Summary of the method: as §1
# FEV = molecular target: T6, FEV (Homo sapiens, UniProt Q99581 1-238); details: protein: recombinant; tags: N-terminal GST; dsDNA, one strand shown
# T6 sequence: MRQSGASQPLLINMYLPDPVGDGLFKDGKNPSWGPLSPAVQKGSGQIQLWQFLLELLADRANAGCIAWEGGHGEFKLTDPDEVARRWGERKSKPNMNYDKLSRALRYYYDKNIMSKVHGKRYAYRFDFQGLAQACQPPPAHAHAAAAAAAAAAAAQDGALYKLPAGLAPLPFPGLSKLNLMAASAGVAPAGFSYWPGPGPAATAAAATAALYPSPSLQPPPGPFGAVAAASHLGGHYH
# Summary of the method: as §1
# ETV5 = ETV5 (Homo sapiens, UniProt P41161 1-510); details: protein: recombinant; tags: N-terminal GST; dsDNA, one strand shown
# Sequence of ETV5 (P41161 whole entry): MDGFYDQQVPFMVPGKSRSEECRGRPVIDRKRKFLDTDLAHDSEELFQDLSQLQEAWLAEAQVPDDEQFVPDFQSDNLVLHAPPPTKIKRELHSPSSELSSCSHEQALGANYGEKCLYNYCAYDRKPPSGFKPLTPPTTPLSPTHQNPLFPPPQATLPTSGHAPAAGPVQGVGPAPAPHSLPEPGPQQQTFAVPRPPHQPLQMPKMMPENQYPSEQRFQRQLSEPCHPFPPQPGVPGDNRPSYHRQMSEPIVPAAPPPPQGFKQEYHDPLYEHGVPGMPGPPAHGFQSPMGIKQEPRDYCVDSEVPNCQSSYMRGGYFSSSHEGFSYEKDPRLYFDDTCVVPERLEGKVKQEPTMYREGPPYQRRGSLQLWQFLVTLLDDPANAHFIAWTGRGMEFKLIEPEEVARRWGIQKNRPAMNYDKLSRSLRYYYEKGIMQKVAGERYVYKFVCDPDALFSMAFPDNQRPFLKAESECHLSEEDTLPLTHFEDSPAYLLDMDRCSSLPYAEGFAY
# Summary of the method: as §1
# HSF1 = HSF1 (Homo sapiens, UniProt Q00613 1-529); details: protein: recombinant; tags: N-terminal GST; chain copies: 3; dsDNA, one strand shown
# Sequence of HSF1 (Q00613 whole entry): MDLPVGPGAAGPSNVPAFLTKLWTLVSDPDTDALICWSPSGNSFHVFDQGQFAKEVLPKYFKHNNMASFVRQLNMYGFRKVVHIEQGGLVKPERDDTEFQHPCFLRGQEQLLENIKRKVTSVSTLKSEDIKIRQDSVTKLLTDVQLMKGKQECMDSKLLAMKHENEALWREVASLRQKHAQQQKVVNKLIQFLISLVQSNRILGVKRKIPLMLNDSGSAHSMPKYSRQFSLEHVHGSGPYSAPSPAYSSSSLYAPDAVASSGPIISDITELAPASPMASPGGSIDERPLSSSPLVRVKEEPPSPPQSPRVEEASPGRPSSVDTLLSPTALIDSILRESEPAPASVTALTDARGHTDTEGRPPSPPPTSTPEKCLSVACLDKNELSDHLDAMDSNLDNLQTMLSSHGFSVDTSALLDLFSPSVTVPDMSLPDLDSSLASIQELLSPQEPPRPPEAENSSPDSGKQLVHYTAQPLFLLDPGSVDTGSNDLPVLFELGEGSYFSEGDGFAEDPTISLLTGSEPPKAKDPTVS
# Summary of the method: as §1
# SPIC = molecular target: T7, SPIC (Homo sapiens, UniProt Q8N5J4 1-248); details: protein: recombinant; tags: N-terminal GST; dsDNA, one strand shown
# T7 sequence: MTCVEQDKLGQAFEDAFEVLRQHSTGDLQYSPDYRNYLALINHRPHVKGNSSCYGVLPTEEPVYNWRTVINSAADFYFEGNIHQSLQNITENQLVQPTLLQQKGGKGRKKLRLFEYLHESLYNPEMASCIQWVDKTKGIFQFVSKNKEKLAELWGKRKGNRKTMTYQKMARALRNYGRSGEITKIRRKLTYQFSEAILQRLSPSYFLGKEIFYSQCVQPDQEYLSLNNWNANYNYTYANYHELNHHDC
# Summary of the method: as §1
# ELF4 = ELF4 (Homo sapiens, UniProt Q99607 1-663); details: protein: recombinant; tags: N-terminal GST; dsDNA, one strand shown
# Sequence of ELF4 (Q99607 whole entry): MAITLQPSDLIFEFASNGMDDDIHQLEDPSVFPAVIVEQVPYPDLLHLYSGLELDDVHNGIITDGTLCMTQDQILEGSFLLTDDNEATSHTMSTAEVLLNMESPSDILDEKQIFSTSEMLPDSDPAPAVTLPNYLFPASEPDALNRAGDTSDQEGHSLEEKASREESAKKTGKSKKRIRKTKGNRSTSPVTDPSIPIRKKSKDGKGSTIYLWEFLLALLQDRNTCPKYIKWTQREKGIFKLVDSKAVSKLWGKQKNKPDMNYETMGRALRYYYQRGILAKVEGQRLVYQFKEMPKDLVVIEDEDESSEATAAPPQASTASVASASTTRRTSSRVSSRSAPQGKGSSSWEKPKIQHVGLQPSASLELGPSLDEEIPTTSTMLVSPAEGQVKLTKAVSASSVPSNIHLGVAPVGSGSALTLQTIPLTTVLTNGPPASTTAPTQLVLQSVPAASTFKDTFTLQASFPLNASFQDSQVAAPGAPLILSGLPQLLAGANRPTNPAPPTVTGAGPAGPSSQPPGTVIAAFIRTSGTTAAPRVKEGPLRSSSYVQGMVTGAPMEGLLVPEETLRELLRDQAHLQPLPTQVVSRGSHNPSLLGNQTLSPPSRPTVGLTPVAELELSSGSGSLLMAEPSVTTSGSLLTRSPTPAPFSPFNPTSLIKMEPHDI
# Summary of the method: as §1
# ELK4 = molecular target: T8, ELK4 (Homo sapiens, UniProt P28324-2 1-405); details: protein: recombinant; tags: N-terminal GST; dsDNA, one strand shown
# T8 sequence: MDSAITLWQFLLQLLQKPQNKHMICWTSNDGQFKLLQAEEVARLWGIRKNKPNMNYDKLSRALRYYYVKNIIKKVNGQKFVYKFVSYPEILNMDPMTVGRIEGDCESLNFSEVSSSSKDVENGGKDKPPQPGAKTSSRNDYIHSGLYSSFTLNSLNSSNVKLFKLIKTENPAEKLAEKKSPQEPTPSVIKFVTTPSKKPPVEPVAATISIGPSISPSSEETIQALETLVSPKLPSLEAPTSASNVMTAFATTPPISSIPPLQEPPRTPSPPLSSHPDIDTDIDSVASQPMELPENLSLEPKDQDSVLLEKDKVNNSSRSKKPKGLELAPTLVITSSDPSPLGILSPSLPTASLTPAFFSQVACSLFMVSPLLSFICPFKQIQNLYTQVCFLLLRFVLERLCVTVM
# Summary of the method: as §1
# ETV2 = molecular target: T9, ETV2 (Homo sapiens, UniProt O00321 1-342); details: protein: recombinant; tags: N-terminal GST; dsDNA, one strand shown
# T9 sequence: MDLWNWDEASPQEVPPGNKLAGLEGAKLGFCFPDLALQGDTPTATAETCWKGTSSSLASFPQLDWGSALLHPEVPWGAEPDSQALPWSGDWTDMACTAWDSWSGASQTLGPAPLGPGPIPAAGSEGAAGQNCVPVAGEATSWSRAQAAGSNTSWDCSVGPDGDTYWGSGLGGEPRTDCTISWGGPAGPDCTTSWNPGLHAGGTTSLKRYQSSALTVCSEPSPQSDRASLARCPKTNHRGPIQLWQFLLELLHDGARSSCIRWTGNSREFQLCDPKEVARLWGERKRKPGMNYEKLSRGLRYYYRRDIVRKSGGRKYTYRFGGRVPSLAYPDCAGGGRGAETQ
# Summary of the method: as §1
# ELF3 = molecular target: T10, ELF3 (Homo sapiens, UniProt P78545 1-371); details: protein: recombinant; tags: N-terminal GST; dsDNA, one strand shown
# T10 sequence: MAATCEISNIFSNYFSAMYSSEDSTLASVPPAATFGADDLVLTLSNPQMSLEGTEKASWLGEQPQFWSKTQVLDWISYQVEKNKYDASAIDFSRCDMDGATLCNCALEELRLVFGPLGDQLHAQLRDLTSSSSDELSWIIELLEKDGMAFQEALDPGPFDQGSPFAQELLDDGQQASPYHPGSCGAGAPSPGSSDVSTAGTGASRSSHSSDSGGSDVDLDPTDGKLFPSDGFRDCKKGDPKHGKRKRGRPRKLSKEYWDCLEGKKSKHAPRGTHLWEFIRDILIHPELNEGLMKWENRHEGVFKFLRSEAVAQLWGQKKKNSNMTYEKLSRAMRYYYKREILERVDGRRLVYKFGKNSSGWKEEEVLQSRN
# Summary of the method: as §1
# CRX = CRX (Homo sapiens, UniProt O43186 1-299); details: protein: recombinant; tags: N-terminal GST; dsDNA, one strand shown
# Sequence of CRX (O43186 whole entry): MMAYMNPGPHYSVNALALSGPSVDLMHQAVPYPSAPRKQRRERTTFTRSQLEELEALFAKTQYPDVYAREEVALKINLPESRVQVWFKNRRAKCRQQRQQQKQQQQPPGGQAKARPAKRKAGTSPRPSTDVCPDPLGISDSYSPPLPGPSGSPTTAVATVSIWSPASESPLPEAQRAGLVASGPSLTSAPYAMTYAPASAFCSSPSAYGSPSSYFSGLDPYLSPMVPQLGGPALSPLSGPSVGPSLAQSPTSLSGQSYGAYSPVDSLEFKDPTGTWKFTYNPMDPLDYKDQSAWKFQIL
# Summary of the method: as §1
# ETV1 = ETV1 (Homo sapiens, UniProt P50549 1-477); details: protein: recombinant; tags: N-terminal GST; dsDNA, one strand shown
# Sequence of ETV1 (P50549 whole entry): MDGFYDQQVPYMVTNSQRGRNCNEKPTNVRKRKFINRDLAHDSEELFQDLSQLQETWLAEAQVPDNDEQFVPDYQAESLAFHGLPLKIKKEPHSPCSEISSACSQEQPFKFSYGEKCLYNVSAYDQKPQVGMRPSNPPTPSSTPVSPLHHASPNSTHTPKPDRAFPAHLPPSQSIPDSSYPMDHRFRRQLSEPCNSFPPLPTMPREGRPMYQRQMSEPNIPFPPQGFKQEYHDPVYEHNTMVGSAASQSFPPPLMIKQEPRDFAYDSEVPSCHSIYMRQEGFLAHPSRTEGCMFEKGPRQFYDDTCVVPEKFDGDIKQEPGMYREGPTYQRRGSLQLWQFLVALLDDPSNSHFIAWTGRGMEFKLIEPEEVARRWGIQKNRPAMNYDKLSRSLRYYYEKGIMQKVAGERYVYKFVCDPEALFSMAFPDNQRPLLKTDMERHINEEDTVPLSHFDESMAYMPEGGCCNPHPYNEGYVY
# Summary of the method: as §1
sequence,measurement,setting,value
AAAAGG,binding signal,FLI1,"1.1 fold enrichment (6-mer frequency, TF over GST control)"
same,binding signal,ELK1,"1.05 fold enrichment (6-mer frequency, TF over GST control)"
same,binding signal,GABPA,"1.25 fold enrichment (6-mer frequency, TF over GST control)"
same,binding signal,ERG,"1.13 fold enrichment (6-mer frequency, TF over GST control)"
same,binding signal,ELF1,"1.1 fold enrichment (6-mer frequency, TF over GST control)"
same,binding signal,EHF,"1.1 fold enrichment (6-mer frequency, TF over GST control)"
same,binding signal,SPI1,"1.48 fold enrichment (6-mer frequency, TF over GST control)"
same,binding signal,SPIB,"1.1 fold enrichment (6-mer frequency, TF over GST control)"
same,binding signal,FEV,"1.06 fold enrichment (6-mer frequency, TF over GST control)"
same,binding signal,ETV5,"1.17 fold enrichment (6-mer frequency, TF over GST control)"
same,binding signal,HSF1,"1.05 fold enrichment (6-mer frequency, TF over GST control)"
same,binding signal,SPIC,"1.18 fold enrichment (6-mer frequency, TF over GST control)"
same,binding signal,ELF4,"1.1 fold enrichment (6-mer frequency, TF over GST control)"
same,binding signal,ELK4,"1 fold enrichment (6-mer frequency, TF over GST control)"
same,binding signal,ETV2,"1.12 fold enrichment (6-mer frequency, TF over GST control)"
same,binding signal,ELF3,"1.2 fold enrichment (6-mer frequency, TF over GST control)"
same,binding signal,CRX,"1.04 fold enrichment (6-mer frequency, TF over GST control)"
same,binding signal,ETV1,"1.19 fold enrichment (6-mer frequency, TF over GST control)"
